Source: PubChem BioAssay (National Center for Advancing Translational Sciences (NCATS))
Most compounds without a hit are left out; they make up all but 3.6% or so of the library.
MmCpn inh – M. maripaludis TRiC chaperonin inhibition; Potency, µM (doses to about 76.9 µM), inactives show at the highest dose activity, negative = inhibition, hits mostly inhibitors; hit rate 0.031% among 330,000; purified Mm-Cpn ATPase, ADP Transcreener TR-FRET; AID 504842; further: on the % scale 0 is the no-effect control and ±100 the full control effect; nearly all actives have a fitted effect of over 80% in size
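Purified archaeal Mm-CPN (25nM final) preincubated 10 min at 37degC with compound, then 10uM ATP for 30 min at 37degC; ADP measured by HTRF Transcreener TR-FRET; buffer 30 mM TRIS pH 7.4, 100mM KCl, 5mM MgCl2, 1mM DTT.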
aSyn yeast inh – rescues yeast growth from alpha-synuclein toxicity. Yeast expressing alpha-synuclein, growth rescue, BacTiter-Glo, 24 h. Potency, µM (titrated, usually from 46.1 µM), for inactives: at the highest dose growth rescue (activation), most hits filed as activators. hit rate 0.14% among 370,000; further: % of control where 0% means no effect; nearly all actives have a fitted effect of over 65% in size
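Screening used galactose-induced yeast with toxic alpha-synuclein levels, exposed to compound for 24 hr at 30 deg C. Cell growth, read with BacTiter-Glo luminescence, gave the measured signal.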
TDP43 rescue – TDP-43 toxicity inhibition in yeast. hit rate 1.8% among 410,000. Potency, µM (titrated, usually from 46.1 µM), for the others: top-dose growth rescue (activation), hits mostly activators. AID 652104. TDP-43 expressing yeast growth rescue, BacTiter-Glo, 24 h; further: % of control where 0% means no effect; nearly all actives have a fitted effect of over 50% in size
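Growth rescue of TDP-43-toxic yeast measured as ATP luminescence (BacTiter-Glo). Cells grown to mid-log in raffinose, induced in galactose at OD600=0.02, exposed to compound 24 hr at 30 deg C.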
FUS yeast rescue – suppressors of FUS proteinopathy in yeast | AID 1347120 | S. cerevisiae FUS-expressing, growth rescue, OD600, 24 h | hit rate 0.24% among 390,000 | Potency, µM (titrated, usually from 76.6 µM), usual class: activators;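 further: plate controls were DMSO vehicle for no effect and reference control for full effect; nearly all actives have a fitted effect of over 55% in size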
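Restored growth of FUS-toxic S. cerevisiae, read as 600 nm absorbance after 24 h at 30C in galactose medium (starting OD 0.005). Controls CP55940 and DMSO.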
ClpP mod – qHTS Assay for Activators of ClpP. purified B. subtilis ClpP, FRET peptide cleavage, 20 min. Potency, µM (highest dose often 57.5 µM), for the others: at the top dose activity change, negative = active. hit rate 1.9% among 340,000. AID 651965, 2013; active means well fitted falling curve with a large enough effect; inconclusive means small, poorly fitted or top-dose-only effect; inactive means no such curve, though single readings can be large or run the other way; further: the source files actives as falling curves though it sought activators and does not explain the sign; nearly all actives have a fitted effect of over 65% in size
Target sequence (P80244 whole entry, looked up): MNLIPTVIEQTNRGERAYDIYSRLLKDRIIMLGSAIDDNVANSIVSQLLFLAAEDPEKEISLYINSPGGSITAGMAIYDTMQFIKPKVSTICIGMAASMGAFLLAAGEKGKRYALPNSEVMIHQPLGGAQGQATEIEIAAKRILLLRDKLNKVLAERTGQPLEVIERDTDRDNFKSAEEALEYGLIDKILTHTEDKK
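ClpP 10 microg/mL final, pH 8 Tris/KCl buffer with BSA, glycerol, Tween-20; compound pinned in; FRET-FV substrate; RT 20 min; Ex320/Em430; ΔFRET vs ADEP 5.8 microM, DMSO, no enzyme.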
Abeta rescue – restores growth of yeast expressing A-beta42 peptide. yeast expressing A-beta42, growth rescue, OD600, 48 h; response scale: 0% DMSO, 100% iron-clioquinol control. Potency, µM (series often up to 46.1 µM), most hits filed as activators. hit rate 0.063% among 410,000; further: nearly all actives have a fitted effect of over 55% in size
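Yeast A-beta toxicity model in growth medium with pinned compounds, 48 h at 30 C; growth read as absorbance at 600 nm. Normalized to FeCl3/clioquinol equimolar mix (positive) and DMSO (negative).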
* hit, by the source's call; i = inactive; ? = inconclusive; . = no result shown. Unless noted, the call rests on the fitted dose curve; in most records, active means well fitted curve in the direction sought with a large enough effect; inconclusive means small, poorly fitted or top-dose-only effect, or another doubt; inactive means no such curve, though single readings can be large; an effect the other way counts as inactive or inconclusive. Potency means the concentration at half of the fitted maximal effect.

SMILES	MmCpn inh	aSyn yeast inh	TDP43 rescue	FUS yeast rescue	ClpP mod	Abeta rescue
COc1ccc(S(=O)(=O)n2oc(=O)cc2-c2ccccc2)cc1	0%	10%	?	i	0%	i
CCOC(=O)c1cnn2c(C)cc(-c3ccc(F)cc3)nc12	-4%	-4%	17%	i	28µM*	i
O=C(CSc1nccc(-c2cccs2)n1)Nc1ccc(F)c(Cl)c1	5%	7%	?	i	-8%	?
CCCc1cc(N2CCN(c3ccccn3)CC2)n2nc(C)c(-c3ccccc3)c2n1	-1%	-6%	13%	i	28µM*	i
O=C(Nc1ccccc1N1CCOCC1)c1cc2c(s1)CCCCC2	0%	-18%	7.9µM*	i	-1%	i
O=C1c2ccccc2C2(c3ccccc3)N1CCN2C(=O)C(Cl)(Cl)Cl (centres undefined)	-1%	5%	13µM*	i	-1%	i
COc1ccc(S(=O)(=O)Nc2ccc3ccccc3c2)cc1C	-1%	22µM*	?	i	0%	i
COc1ccc(NC(=O)c2cc3cc(OC)ccc3oc2=O)cc1	.	4%	-3%	i	0%	i
O=C(c1cnn(-c2cccc(F)c2)c1-n1cccc1)N1CCN(c2ccccc2F)CC1	.	.	11%	i	2%	i
COc1ccc(-n2c(SCC(=O)Nc3ccc(S(=O)(=O)Nc4nccs4)cc3)nnc2-c2ccccc2)cc1	.	.	.	10µM*	.	.
Cc1ccc(NC(=O)C2CCCN(S(=O)(=O)c3ccc(C)cc3)C2)cc1 (centres undefined)	.	.	24%	i	1%	i
COCCNC(=O)[C@@H]1CSC2c3ccccc3C(=O)N21 (some centres undefined)	2%	-5%	8%	i	32µM*	i
COc1ccc(N2CCN(C(=O)Cn3nnc(-c4cccs4)n3)CC2)cc1	-1%	9%	-10%	i	11%	i
Cc1ccc(Cc2c(C3CCCCC3)nc3cc(C)c(Br)c(C)n23)cc1	.	-1%	7%	i	-4%	i
Cc1ccc(S(=O)(=O)c2nnn3c2nc(Nc2cccc(C)c2)c2ccccc23)cc1	-11%	-1%	23%	i	-15%	i
Cc1ccc(N2CCN(C(=O)C3CCC(CNS(=O)(=O)c4ccc(Br)s4)CC3)CC2C)cc1 (centres undefined)	.	.	6%	i	-2%	i
COc1cc2cc(CN(CCc3ccccc3C)C(=S)NCCCN(C)C)c(=O)[nH]c2cc1OC	-2%	-3%	9%	.	14µM*	i
Cn1c(NN)nc2sc3c(c2c1=O)CC(C)(C)OC3	1%	2%	-9%	i	0%	i
COc1ccccc1C(C)NCC(=O)c1c(C)[nH]c2ccccc12 (centres undefined)	.	11%	.	.	-2%	.
CCCCCCCCCCCCCCCC[n+]1ccc(C)c2ccccc21	.	.	.	.	-16%	.
Cc1ccc(CNC(=O)CSCc2nc(-c3ccc(Cl)cc3)oc2C)cc1	.	.	20%	i	?	i
COc1ccccc1-c1c(C)nn2c(N3CCN(c4ccc(F)cc4)CC3)cc(C)nc12	.	.	15%	i	-10%	i
CCCCc1cc(=O)oc2cc(C)cc(O)c12	-17%	-27%	?	i	-4%	i
O=C(Cc1ccccc1)Nc1cc(C(=O)c2ccccc2)ccc1N1CCOCC1	0%	.	13µM*	i	-1%	i
NC(=O)C1CCN(C(=O)Cn2c(-c3cccs3)cc3ccccc32)CC1	.	.	3%	i	32µM*	i
O=C(NCCNC(=O)c1ccc(Br)o1)c1cccnc1	-1%	2%	-14%	i	25µM*	i
CC(C)(O)CCc1c(-c2ccc(O)cc2O)oc2c3c(cc(O)c2c1=O)OC(C)(C)C=C3	.	-2%	13µM*	?	-1%	i
COc1cccc(-c2ccc(C#N)c(OC(=O)c3c(Cl)cccc3Cl)n2)c1	-5%	11%	18%	.	16µM*	i
